# Source: PubChem
# APEX1 inh: blocks human APE1 abasic DNA cleavage. Potency, µM (titrated, usually from 65.8 µM), without a hit: at the top dose activity change, negative = inhibition, usual class: inhibitors. P27695. 350,000 compounds, 0.35% hits. recombinant APE1, TAMRA/BHQ-2 abasic DNA cleavage fluorescence;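 further: plate controls were vehicle for no effect and reference inhibitor for full effect; nearly all actives have a fitted effect of over 55% in size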
#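 Compound pre-exposure to 0.75 nM APE1, 15 min at ambient temperature. Reaction initiated with 50 nM TAMRA/BHQ-2 THF substrate, read immediately in kinetic mode, 525 nm excitation, 598 nm emission.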
# BLM inh-1: blocks DNA unwinding by human BLM helicase; P54132; 350,000 compounds, 0.2% hits; Potency, µM (doses to about 56.1 µM), for the others: top-dose activity change, negative = inhibition, most hits filed as inhibitors; recombinant BLM DNA unwinding, fluorescence dequenching;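 further: plate controls were vehicle for no effect and no enzyme for full effect; nearly all actives have a fitted effect of over 35% in size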
# RECQ1 helicase: RECQ1 (human) helicase inhibition. P46063. RECQ1 DNA unwinding, red fluorescence kinetic read. Potency, µM (highest dose often 57.3 µM), for inactives: top-dose activity, negative = inhibition, usual class: inhibitors. 240,000 compounds, 0.54% hits;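 further: plate controls were vehicle for no effect and no enzyme for full effect; nearly all actives have a fitted effect of over 30% in size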
#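 50 nM RECQ1T1 preincubated 15 min with compound in Tris pH 8.0 buffer with MgCl2, DTT, Tween-20 and 2.5 ug/ml poly(dI-dC); started with 200 nM TAMRA/BHQ-2 forked duplex and 2 mM ATP. Unwinding read as fluorescence (525/598 nm), two reads 2 h apart.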
# L3MBTL1 block: blocks human L3MBTL1. Potency, µM (top dose mostly 57.1 µM), for the others: at the top dose activity, negative = inhibition, actives largely listed as inhibitors. Q9Y468. 230,000 compounds, 0.66% hits. AlphaScreen L3MBTL1–H3K9me1 peptide binding; further: nearly all actives have a fitted effect of over 60% in size
# Target sequence (Q9Y468 whole entry, looked up): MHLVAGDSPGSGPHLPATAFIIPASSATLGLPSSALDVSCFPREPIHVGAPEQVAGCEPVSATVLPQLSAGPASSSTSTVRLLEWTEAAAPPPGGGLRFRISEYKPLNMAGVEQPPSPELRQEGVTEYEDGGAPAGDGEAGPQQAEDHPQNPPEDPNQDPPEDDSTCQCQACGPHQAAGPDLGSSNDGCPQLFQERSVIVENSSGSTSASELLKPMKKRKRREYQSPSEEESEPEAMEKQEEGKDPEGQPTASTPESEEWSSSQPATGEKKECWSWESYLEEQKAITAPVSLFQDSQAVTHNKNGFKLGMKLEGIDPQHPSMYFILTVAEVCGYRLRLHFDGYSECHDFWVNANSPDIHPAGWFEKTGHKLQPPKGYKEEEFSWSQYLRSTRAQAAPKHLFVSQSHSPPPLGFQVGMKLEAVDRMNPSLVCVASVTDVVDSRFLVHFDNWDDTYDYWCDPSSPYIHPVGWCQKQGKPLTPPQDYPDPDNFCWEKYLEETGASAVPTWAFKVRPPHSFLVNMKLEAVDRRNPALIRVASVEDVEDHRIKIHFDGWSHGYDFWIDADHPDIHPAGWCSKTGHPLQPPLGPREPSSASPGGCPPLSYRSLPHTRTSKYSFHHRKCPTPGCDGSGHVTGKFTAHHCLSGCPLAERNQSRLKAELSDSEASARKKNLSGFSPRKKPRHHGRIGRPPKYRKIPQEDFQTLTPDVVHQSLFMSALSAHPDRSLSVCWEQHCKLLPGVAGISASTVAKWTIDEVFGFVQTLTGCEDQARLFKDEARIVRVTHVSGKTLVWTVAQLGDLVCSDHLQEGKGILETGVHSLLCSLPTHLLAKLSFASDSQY
#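 AlphaScreen assay: L3MBTL1 (50 nM final) was preincubated 30 min at room temperature with biotinylated H3(1-15)K9me1 peptide (75 nM final), then 30 min with library compounds; streptavidin donor and nickel chelate acceptor beads (10 ug/mL final) added, 30 min dark.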
# WRN inhibitor: WRN helicase (human) inhibition. AID 651768. Potency, µM (series often up to 114 µM), for inactives: top-dose activity change, negative = inhibition, most hits filed as inhibitors. Q14191. WRN helicase unwinding, fluorescent forked duplex, kinetic. 360,000 compounds, 0.46% hits; further: nearly all actives have a fitted effect of over 55% in size
#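 Fluorescence dequenching readout, ex 525 nm/em 598 nm, kinetic mode: forked duplex DNA (100 nM final) with adjacent fluorophore and quencher unwound by WRN (20 nM final) with 2 mM ATP. Compound preincubation 15 min, room temperature.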
# BLM inh-2: BLM (human) helicase inhibition, confirmation | 220 compounds, 40% hits | shares compounds with BLM inh-1 | Potency, µM, for inactives: max response, negative = inhibition, most hits filed as inhibitors | BLM DNA unwinding, fluorescence quenching, biochemical;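 further: strand separation dequenches TAMRA so unwinding raises red fluorescence; series mostly up to about 69 µM; nearly all actives have a fitted effect of over 45% in size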
# * marks the source's active call; other numbers are inactive results; i = inactive; ? = inconclusive; nt = not tested or not shown; ! = not active in a repeat; [ ] = dose if it differs, or a comment. A selection: hits, their analogues and other compounds. The true share with any hit is near 0.92%. The call rests on the fitted dose curve; in most records, active means well fitted curve in the direction sought with a large enough effect; inconclusive means small, poorly fitted or top-dose-only effect, or another doubt; inactive means no such curve, though single readings can be large; an effect the other way counts as inactive or inconclusive. Unless noted, on the % scale 0 is the no-effect control and ±100 the full control effect; potency means the concentration at half of the fitted maximal effect.
SMILES,APEX1 inh,BLM inh-1,RECQ1 helicase,L3MBTL1 block,WRN inhibitor,BLM inh-2
CNC(=S)Nc1ccccc1-c1ccccc1,2%,0%,-1%,1%,0%,nt
O=C(N/N=C/c1ccc([N+](=O)[O-])o1)C(=O)Nc1ccc(C(=O)O)cc1,-8%,-1%,-4%,-17%,-1%,nt
Cc1ccccc1Nc1cc2ccccc2c(=O)[nH]1,-8%,28µM*,-3%,-14%,?,?
COc1ccccc1N1CCN(Cc2ccc(O)c3ncccc23)CC1,8%,0%,-3%,nt,-7%,nt
O=C(CCl)Nc1ccccc1Sc1ccc(Cl)cc1,9%,16µM*,i,nt,-2%,11µM*
C#CC1(O)CC[C@H]2[C@@H]3CCC4=CCCC[C@@H]4[C@H]3CC[C@@]21C (stereo partly specified),9%[21 µM],nt,nt,nt,nt,nt
COc1ccc(NS(=O)(=O)c2c(C)nc3scc(C)n3c2=O)cc1,nt,-1%,nt,nt,nt,nt
Cc1sc2ncn(CC(=O)NCc3ccco3)c(=O)c2c1-c1ccc(F)cc1,-3%,-8%,-15%,-9%,-17%,nt
CCC(=O)NCCCC[C@H](NC(=O)OCc1ccccc1)C(=O)Nc1ccc2c(C)cc(=O)oc2c1,-1%,-3%,-9%,nt,nt,nt
CCCCCCCCN=C(N)c1ccc(C(=O)OCC2CCCCC2)cc1,-1%,-12%,-13%,nt,nt,nt
COc1cc(NCCCC(C)N)c2ncccc2c1 (stereo unspecified),?,35µM*!,?,-17%,?,-12%
C/C=C(/C)C#N,1%,nt,9%,nt,nt,nt
CCOC(=O)c1cc(-c2ccccc2)sc1NC(=O)CN1C(=O)NC(CC)(c2ccccc2)C1=O (stereo unspecified),6%,-5%,i,nt,-14%,nt
Fc1cc(F)c2nc(Nc3nc4cc5c(cc4s3)OCO5)sc2c1,9%,10µM*,?,-14%,28µM*,?
N#Cc1sc2nc(-c3ccccc3)cc(-c3ccco3)c2c1N,?,4µM*,?,?,35µM*,4.1µM*
CCOc1ccc2[nH]c3ncccc3c(=O)c2c1,16%,-2%,nt,nt,-7%,nt
CCn1ncc(Cl)c1C(=O)Nc1ccc2c(c1)CCC2,13%,25µM*,nt,nt,nt,18µM*
COc1cccc(=O)c2c(C)n(CC(=O)c3ccccc3)c(C)c12,-3%,25µM*,-18%,?,-13%,4%
O=C(NN=Cc1ccc(O)c(O)c1)c1ccccc1,nt,nt,nt,nt,-18%,nt
C=CC[N+]1([C@H]2C[C@H]3[C@@H]4CC[C@H]5C[C@H](O)[C@@H](N6CCOCC6)C[C@]5(C)[C@H]4CC[C@]3(C)[C@H]2OC(C)=O)CCCC1,nt,49%,nt,nt,nt,nt
CCOC(=O)C1OC1C(=O)N[C@@H](CC(C)C)C(=O)NCCC(C)C (stereo partly specified),1%,-2%,-16%,nt,nt,nt
N#C/C(=C\c1ccc(OC(=O)c2cccs2)cc1)c1nc2ccccc2[nH]1,7%,20µM*,7%,-5%,?,-8%
O=C1/C(=C/c2ccco2)SC(=S)N1C1CCS(=O)(=O)C1 (stereo unspecified),0%,-3%,-1%,?,-21%,nt
COc1ccc(NCc2cc3cc4c(cc3n(CC(=O)Nc3ccc(C)cc3)c2=O)OCO4)cc1,nt,-3%,nt,nt,nt,nt
COc1ccc(/C=C2\SC(=Nc3ccccc3)NC2=O)cc1,-18%,-5%,nt,6%,nt,nt
SMILES,APEX1 inh,BLM inh-1,RECQ1 helicase,L3MBTL1 block,WRN inhibitor,BLM inh-2
Cc1csc(NC(=O)C2=NN(c3ccccc3)C(=O)CC2)n1,3%,-5%,i,8%[11.4 µM],2%,nt
CC(=O)c1cccc(NC(=O)C2CCCN(C(=O)c3cnn(-c4ccccc4)c3-n3cccc3)C2)c1 (stereo unspecified),nt,-1%,nt,nt,nt,nt
CCC(CNc1cc(OC)cc2cccnc12)NC1CCCCC1 (stereo unspecified),-2%,8.9µM*,?,-25%,3%,8%
CC(C)CN(C(=O)COC(=O)c1cc2c(s1)CCC2)C1CCS(=O)(=O)C1 (stereo unspecified),13µM*,25µM*,?,20µM*,?,?
CCN(CCO)c1nc(SC)nc2c1sc1nc(-c3ccco3)c3c(c12)CCC3,?,10µM*,-5%,-24%,-13%,?
O=C1N/C(=C/c2cccn2-c2ccc(F)cc2)C(=O)N1Cc1ccccc1,0%,-8%,-15%,nt,1%,nt
O=c1c(-c2ccc(O)cc2)coc2cc(O)cc(O)c12,-1%,2%,-6%,nt,-1%,nt
COc1ccc(/C=N/NC(=O)c2ccccc2O)cc1Cn1cc([N+](=O)[O-])cn1,-5%,-6%,5%,8%,-9%,nt
N#Cc1ccc(Nc2nn3c(=O)c4ccccc4nc3s2)cc1,-39%,nt,nt,nt,nt,nt
COc1ccccc1CNC(=O)/C=C/c1ccc(Br)o1,14%,10µM*,-9%,nt,-15%,-11%
CC1=NN2C(=N)/C(=C\c3ccc(SCc4ccccc4)o3)C(=O)N=C2S1,-4%,-13%,-17%,nt,?,nt
COc1ccc2c(c1)Cc1sc(NC(=O)c3cccnc3)nc1-2,?,18µM*,-2%,?,2%[57.1 µM],?
Nc1c(C(=O)NC2CC2)sc2nc3c(c(-c4ccco4)c12)CC/C3=C/c1ccco1,3%,5.6µM*,-12%,0.89µM*,50µM*,?
CC[C@H](C)[C@H](NC(=O)[C@H](CCC(=O)O)NC(=O)[C@H](CC(N)=O)NC(=O)[C@@H](N)[C@@H](C)O)C(=O)N[C@H](C(=O)N[C@@H](CCC(=O)O)C(=O)N[C@@H](CCC(=O)O)C(=O)N[C@@H](CCC(N)=O)C(=O)N[C@@H](Cc1ccc(O)cc1)C(=O)N[C@H](C(=O)N1CCC[C@H]1C(=O)N[C@@H](CCC(N)=O)C(=O)N[C@@H](CO)C(=O)N[C@@H](CC(C)C)C(=O)N[C@@H](C)C(=O)N[C@H](C(=O)N[C@@H](CC(C)C)C(=O)N[C@@H](CCC(=O)O)C(=O)N[C@@H](CO)C(=O)N[C@H](C(=O)N[C@@H](Cc1ccccc1)C(=O)N[C@@H](CCC(N)=O)C(=O)N[C@@H](CCC(=O)O)C(=O)N[C@@H](CC(C)C)C(=O)NCC(=O)N[C@@H](CCCCN)C(=O)N[C@@H](CC(C)C)C(=O)N[C@H](C(=O)NCC(=O)N1CCC[C@H]1C(=O)N[C@@H](CC(N)=O)C(=O)N[C@@H](CO)C(=O)N[C@@H](CCC(N)=O)C(=O)O)[C@@H](C)O)C(C)C)[C@@H](C)O)[C@@H](C)O)C(C)C,-2%,3%,-17%,nt,nt,nt
CN(C)[C@H]1C(=O)C(C(=O)NCN2CCCC2)=C(O)[C@]2(O)C(=O)C3=C(O)c4c(O)cccc4[C@](C)(O)[C@H]3C[C@H]12,nt,14µM*,nt,nt,nt,20µM*
O=C1C(Cl)=C(NCCN2CCOCC2)C(=O)c2ncccc21,?,5µM*,?,nt,nt,5.8µM*
COc1ccc(C(=O)C2CCCN(C(=O)CCc3scnc3C)C2)c(C)c1 (stereo unspecified),24%,28µM*,0%,-23%,3%,2%
COC(=O)C1C(O)CC[C@H]2CN3CCc4c([nH]c5ccccc45)C3C[C@H]12 (stereo partly specified),-5%,-1%,-3%,nt,nt,nt
Cc1ccc(NC2=CC(=O)c3sc(C)nc3C2=O)cc1,?,7.9µM*,-3%,nt,nt,20µM*
Cc1cc(=O)[nH]c2c(N=Nc3ccc(O)cc3)c(N)nn12,?,16µM*,i,1%,?,?
Cc1ccc(-c2nc(NC(=O)CSc3cc(C)c4ccccc4n3)ns2)cc1,?,6.3µM*,18%,6%,-15%,18µM*
FC(F)(F)c1cc(Oc2ccccc2Cl)nc(-c2ccccn2)n1,3%,4.5µM*,-5%,2%,-1%,4.1µM*
COc1ccc(C(=O)Nc2nnc(SCc3cc(=O)c4cc(C)cc(C)c4[nH]3)s2)cc1,nt,20µM*,nt,nt,nt,18µM*
